PubChem BioAssay (EPA / NIEHS)
Activity calls are given as the source filed them. How the source made its calls: active means hit-call score of the fitted dose curve at least 0.9, where 1 is the maximum; inactive means score below 0.9.

Read-out: Monokine induced gamma interferon (MIG), CXCL9 (gene 4283)
Assay: BSK_KF3CT_MIG: BioMAP Diversity Plus: KF3CT Assay for Monokine induced gamma interferon (MIG) Biomarker Activity (AID 2284248)
Settings: primary human keratinocytes with fibroblasts
Description: BSK_KF3CT is a cell-based, multiplexed-readout assay that uses keratinocytes and foreskin fibroblasts, a human skin primary cell co-culture, with measurements taken at 24 hours after chemical dosing in a 96-well plate.BSK_KF3CT_MIG is an assay component measured in the BSK_KF3CT assay. It measures MIG antibody related to regulation of gene expression using ELISA technology.Data from the assay component BSK_KF3CT_MIG was analyzed at the endpoint, BSK_KF3CT_MIG, in the positive analysis fitting direction relative to DMSO as the negative control and baseline of activity. Using a type of binding reporter, gain or loss-of-signal activity can be used to understand protein changes. To generalize the intended target to other relatable targets, this assay endpoint is annotated to the 'cytokine' intended target family, where the subfamily is 'chemotactic factor'.
The levels of cell surface (or secreted, indicated by the prefix "s") biomarker endpoints were measured by ELISA. Overt cytotoxicity to cells in confluent adherent cultures (all systems other than the BT system) was assessed by measuring total protein levels using sulforhodamine B (SRB) staining in parallel cultures at the time of biomarker measurements, indicated as SRB endpoints. For proliferation assays for adherent cell types, individual cell types are cultured at sub-confluence and relative cell numbers quantified by SRB staining at time points optimized for each system (48 h: 3C and CASM3C systems; 72 h: BT and HDF3CGF systems; 96 h: SAg system). SRB was performed by staining cells with 0.1% SRB after fixation with 10% TCA and reading wells at 560 nm.Viability and proliferation of PBMC (T cells) was quantified by Alamar Blue reduction for the SAg and BT systems. For PBMC viability (referred to as PBMC Cytotoxicity within the assay endpoint names), cells were plated (75,000/well in a 96-well plate) and then chemical samples added for 1 h before addition of activators, SEB and TSST-1 (20 ng/mL final concentration each). Cells were incubated for 90 h. Then, Alamar Blue (20 uL/well) (Invitrogen, Cat DAL1100) was added for 6 h, and the plates were read with a fluorescence microplate reader at 546/580 nm (excitation/emission). For PBMC proliferation, cells were plated and activated as above but incubated for only 16 h prior to addition of Alamar Blue. Plates were read after 6 h.

SMILES | outcome
O=S(=O)(O)CCC(F)(F)C(F)(F)C(F)(F)C(F)(F)C(F)(F)C(F)(F)F | inactive
FC(F)C(F)(F)COCC1CO1 (stereo not given) | inactive
FC(F)=C(F)C(F)(F)C(F)(F)C(F)(F)C(F)(F)C(F)(F)C(F)(F)F | inactive
OCCC(F)(F)C(F)(F)C(F)(F)C(F)(F)F | inactive
C[Si](C)(C)C(F)(F)C(F)(F)C(F)(F)F | inactive
FC(F)(F)COC(OCC(F)(F)F)OCC(F)(F)F | inactive
NCC(F)(F)C(F)(F)C(F)(F)C(F)(F)F | inactive
FC(F)(F)C(F)(F)C(F)(F)C(F)(F)C(F)(F)C(F)(F)I | inactive
OC(O)(C(F)C(O)(O)C(F)(F)F)C(F)(F)F | inactive
O=C(Cl)C(F)(F)C(F)(F)C(F)(F)C(=O)Cl | inactive
